Source: PubChem BioAssay (National Center for Advancing Translational Sciences (NCATS))
HCMV inh = human cytomegalovirus inhibition | HFF cells, HCMV-luciferase reporter, 72 h; hits give low values | activity change, negative = inhibition, % at 57.5 µM | 410,000 tested, 4.5% active; in the data active = activity change below about -60%; inconclusive = no clear call, values can overlap the other calls; inactive = above about -39%
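After 16 h attachment at 37C, HFF cells received test compound and HCMV-luciferase (1 PFU/cell); reporter luminescence read 72 h later, data normalized against buffer-only and known inhibitor Salinomycin.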
AmpC inh detg = AmpC beta-lactamase inhibition with detergent present; AmpC hydrolysis of nitrocefin, absorbance 480 nm, 0.01% Triton; 370,000 tested, 0.041% active; Potency, µM (highest dose often 114 µM), actives largely listed as inhibitors; P00811; note: nearly all actives have a fitted effect of over 25% in size
Target sequence (P00811 whole entry, looked up): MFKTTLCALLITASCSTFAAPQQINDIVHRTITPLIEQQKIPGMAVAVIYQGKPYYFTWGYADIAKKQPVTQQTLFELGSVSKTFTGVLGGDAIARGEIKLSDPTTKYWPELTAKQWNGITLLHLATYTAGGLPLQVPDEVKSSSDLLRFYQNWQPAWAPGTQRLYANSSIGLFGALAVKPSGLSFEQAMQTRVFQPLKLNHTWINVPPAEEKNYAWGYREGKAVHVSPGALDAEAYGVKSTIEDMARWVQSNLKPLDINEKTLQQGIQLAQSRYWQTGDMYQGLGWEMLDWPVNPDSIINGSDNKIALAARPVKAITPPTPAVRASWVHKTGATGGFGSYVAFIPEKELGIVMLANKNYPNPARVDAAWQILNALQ
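AmpC (5.3 nM in the dispensed reagent) in 20 mM phosphate pH 7.0 with 0.01% (detergent screen) or 0.0001% Triton X-100 was preincubated with compounds for 15 min at room temperature. Nitrocefin was then added from an 800 uM solution, and hydrolysis was followed at 480 nm.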
FMDV antiviral = foot and mouth disease virus antiviral activity. FMDV antiviral cell-based qHTS. Potency, µM (titrated, usually from 57.9 µM), most hits filed as inhibitors. 410,000 tested, 1.2% active; calls by dose curve; tested in HEK293T cells; note: read-out not given here; nearly all actives have a fitted effect of over 45% in size
HCV inh = HCV inhibition | Huh7.5.1 HCVcc-Cre infection, luciferase reporter, 44 h | Potency, µM (titrated, usually from 41.8 µM), most hits filed as inhibitors | 340,000 tested, 3.4% active | AID 651820
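Cells (1,000/well) were plated 4 h before compound, then infected with HCVcc-Cre virus (~0.5 moi). After 44 h further culture, infection was read as luciferase luminescence following a 15 min substrate incubation at room temperature.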
AmpC no deterg = blocks E. coli AmpC beta-lactamase in detergent-free assay; AmpC nitrocefin hydrolysis, absorbance 480 nm, 0.0001% Triton; Potency, µM (highest dose often 57.1 µM), actives largely listed as inhibitors; 330,000 tested, 0.52% active; AID 485341; note: nearly all actives have a fitted effect of over 20% in size
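AmpC (5.3 nM in the dispensed reagent) in 20 mM phosphate pH 7.0 with 0.01% (detergent screen) or 0.0001% Triton X-100 was preincubated with compounds for 15 min at room temperature. Nitrocefin was then added from an 800 uM solution, and hydrolysis was followed at 480 nm.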
Numbers stand for hits; i = inactive; ? = inconclusive; nt = no result given; [ ] = remark or other dose. Only some compounds are listed: those with a hit (about 7.3% of all), similar ones and a draw of the others. Unless noted, calls come from the whole dose curve; as a rule, active = well fitted curve in the direction sought with a large enough effect; inconclusive = small, poorly fitted or top-dose-only effect, or another doubt; inactive = no such curve, though single readings can be large; an effect the other way counts as inactive or inconclusive.

SMILES | HCMV inh | AmpC inh detg | FMDV antiviral | HCV inh | AmpC no deterg
CCC(=O)N1CCc2cc(S(=O)(=O)N3CCCCC3CC)ccc21 (stereo not drawn) | i | i | i | ? | i
CCN1CCc2c(sc(NC(=O)C3COc4ccccc4O3)c2C(N)=O)C1 (stereo not drawn) | -71 | i | i | nt | i
COC(=O)C1=C(C)NC(=O)/C1=C\c1cc(C)n(-c2c(C)cccc2C)c1C | -61.5 | ? | nt | ? | i
CCN(CC)S(=O)(=O)c1cccc(NC(=O)/C=C/c2cccc([N+](=O)[O-])c2)c1 | -85 | i | 18µM | 6.3µM | i
CCN1CCN(Cc2ccc(NC(=O)c3ccc(C)c(NC(=O)c4nccnc4N)c3)cc2C(F)(F)F)CC1 | -73.3 | i | i | 10µM | i
COc1ccc(N=c2sc3ccccc3n2C)cc1 | i | i | nt | i | i
Cc1sc2ncnc(Sc3nnc4sc5ccccc5n34)c2c1C | nt | ? | nt | i | i
Clc1ccc(-c2csc(-c3nc(-c4ccc(Br)s4)cs3)n2)cc1 | i | i | i | nt | nt
CCN(CC)c1ccc(C(=O)Nc2ccc3nc(N(CC)CC)cc(C)c3c2)cc1 | -67 | i | i | nt | nt
COc1cc2cc(CN(Cc3cccs3)C(=S)Nc3ccc(C)cc3)c(=O)[nH]c2cc1OC | -69.2 | i | i | i | i
COC(=O)CSC1=C(C#N)C(=O)NC(c2ccccc2)S1 (stereo not drawn) | i | i | 7.9µM | i | i
c1ccc2c(c1)nc(N1CCCCCC1)c1nncn12 | i | nt | i | nt | nt
COc1cccc(C2CC(c3cccs3)=NN2C(=O)c2ccco2)c1O (stereo not drawn) | i | i | i | 14µM | i
CC(O)(COc1ccccc1)c1ccc2c(c1)CN(Cc1cccn1-c1ccccn1)CCO2 (stereo not drawn) | nt | nt | i | nt | nt
CCOC(=O)c1c(-c2ccc(F)cc2)csc1NC(=O)C1CCCO1 (stereo not drawn) | -60 | i | i | i | i
Cc1ccc(C(=O)Nc2ccc(N3CCN(C)CC3)cc2)c(Cl)c1 | i | i | i | i | i
CN(C(=O)C1CCN(S(=O)(=O)c2ccccc2[N+](=O)[O-])CC1)C1CCCCC1 | i | nt | i | i | i
CCC1CN(Cc2cn[nH]c2-c2ccccc2)Cc2cc(OC)ccc2O1 (stereo not drawn) | nt | nt | i | nt | nt
CCCCOc1ccc(S(=O)(=O)NCc2csc(C)n2)cc1 | -67 | i | nt | ? | i
COc1ccc(CCN2C(=O)N(c3ccc(F)cc3)C(=O)C2CC(=O)Nc2ccccc2)cc1 (stereo not drawn) | i | i | i | nt | nt
CCSC1=C(C#N)C(c2ccccc2OC)CC(=O)N1 (stereo not drawn) | -75 | i | i | i | i
O=C1NCCN1c1ccccc1 | -79 | nt | i | i | nt
CCc1nc(SCc2cccnc2)c2c(=O)n(C)c(=O)n(C)c2n1 | ? | ? | ? | i | i
CCOc1ccccc1NC(=O)C1=C(C)Nc2ncnn2C1c1ccccn1 (stereo not drawn) | i | i | i | nt | nt
O=C(COC(=O)c1cc([N+](=O)[O-])ccc1N1CCOCC1)Nc1ccccc1OC(F)F | i | i | i | ? | i
SMILES | HCMV inh | AmpC inh detg | FMDV antiviral | HCV inh | AmpC no deterg
CC(=O)c1ccccc1-c1ccc2c(c1)CC(CNC(=O)C[C@@H]1C[C@@H](C)NC(=S)N1)O2 (stereo partly drawn) | nt | nt | i | nt | nt
CCOCCCNc1ncnc2c1[nH]c1ccccc12 | -62.5 | i | ? | ? | i
O=C(Nc1ncccc1O)c1c(O)c2ccccc2[nH]c1=O | -77 | i | i | i | i
COc1cc(NC(=O)C2CCCCC2)c2ncccc2c1 | i | ? | i | 10µM | i
Clc1ccc(Cn2ncc3c(N4CCCC4)ncnc32)cc1 | i | i | i | i | i
NNC(=O)CSc1c(-c2cccs2)[nH]c2ccccc12 | i | ? | i | i | 14µM
COc1ccc(CNC(=O)N2CCN(c3ccccc3OC)CC2)cc1 | i | i | i | i | i
COc1ccccc1NC(=O)c1cc(C(=O)Nc2ccccc2OC)cc([N+](=O)[O-])c1 | i | i | i | i | i
CCC(=O)NC(c1ccc(Cl)cc1Cl)c1ccc2cccnc2c1O (stereo not drawn) | -103 | i | i | 2.5µM | i
O=C(NC(=S)NC1CCCCC1)c1ccccc1 | -98 | i | i | i | i
CCCCc1ccc(NC(=S)N2CCCC(C)C2)cc1 (stereo not drawn) | -67 | ? | i | i | i[2.29 µM]
CC1=NN(c2nc(-c3ccc(C)cc3)cs2)C(=O)C1N=Nc1ccc(C(N)=O)cc1 (stereo not drawn) | ? | i | i | 2.8µM | i
COc1ccc(NC2CCCN(C(=O)CN3CCOC3=O)C2)cc1 (stereo not drawn) | i | i | i | i | i
CCOc1ccccc1CN1CCN(C2CCSCC2)CC1CCO (stereo not drawn) | i | i | i | i | i
O=C(Nc1ccc(Cl)cn1)C1CCN(c2ncnc3c2nc2n3CCCCC2)CC1 | -86 | i | ? | 10µM | i
Cc1cc(NC(=O)c2ccc(F)cc2)n(-c2ccccn2)n1 | i | i | i | 8.91µM | i
O=S(=O)(Nc1nc2ccccc2nc1NCC1CCCO1)c1cccc(Cl)c1 (stereo not drawn) | i | i | i | i | i
O=C(C#Cc1ccccc1)c1ccco1 | -99.0 | ? | 8.91µM | ? | i
C=CCOC(=O)/C(=C/c1cccc2ccccc12)NC(=O)c1ccccc1 | i | ? | i | ? | 13µM
CN1/C(=C/C(=S)NC(=O)C2(C)CC2(Cl)Cl)C(C)(C)c2ccccc21 (stereo not drawn) | -69 | i | i | ? | i[2.29 µM]
Cc1ccc2c(c1C)-c1c(ccc(C)c1C)C(=O)C2=O | -96.3 | nt | 28.2µM | 11.2µM | nt
Cc1ccc2[nH]c3c(=O)n(CC(=O)N4CCN(c5ccccc5F)CC4)ncc3c2c1 | i | i | i | nt | nt
COc1ccc(Cl)cc1NC(=O)CCS(=O)(=O)c1cccc2nonc12 | -86.0 | i | i | nt | nt
COc1ccc(CCNC(=O)C(=O)Nc2ccc(C)c(C)c2)cc1OC | i | i | i | nt | nt
COc1ccc(C#Cc2c(-c3ccsc3)oc3ccc(N4CCOCC4)cc23)cc1 | i | nt | i | ? | nt
Cc1csc2ncc(C(=O)N3CCCc4ccccc43)c(=O)n12 | i | ? | i | i | 3.5µM
CN1CCN(C(=O)c2cc3nc(-c4ccccc4)cc(-c4ccccc4)n3n2)CC1 | i | i | i | 11µM | i
Cc1ccc(S(=O)(=O)N2[C@@H](Cc3ccccc3)CO[C@H]2CC(=O)c2ccc(F)cc2)cc1 | i | nt | i | nt | nt
